Reference: PubChem BioAssay (Tox21)
Results filed as inconclusive are left out. A call without a number means that no potency is given here. Calls of active or inactive are those of the source. The call rests on the fitted dose curve; in most records, active means well fitted inhibition curve with a large enough effect in the signal ratio in the repeat runs; inconclusive means weak or mixed curves, or effect the other way; inactive means flat fitted curve, though single readings scatter; the % refers to the signal ratio.

experiment: qHTS assay for small molecule disruptors of the mitochondrial membrane potential (AID 720635); details: HepG2 mitochondrial membrane potential, Mito-MPS dye ratio; series mostly up to 83.2 µM
Summary of the method: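 HepG2 cells (2,000/well) attached overnight at 37C, then took compound for 1 hr at 37C, 5% CO2. Mito-MPS dye was added for 30 min; fluorescence was read at 490/535 nm (monomers) and 540/590 nm (aggregates).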
Potency means the concentration at half of the fitted maximal effect.

SMILES	Potency
NC(=O)Oc1ccc(Cc2ccccc2)cc1	21.1 µM (active)
CCCC(CCC)C(N)=O	inactive
CC1CC(OC(=O)C(O)c2ccccc2)CC(C)(C)C1 (configuration not stated)	13.3 µM (active)
OC(CN1CCCCC1)c1cc(-c2ccccc2)on1 (configuration not stated)	inactive
CCC(c1ccccc1)c1noc(CCN(CC)CC)n1 (configuration not stated)	inactive
O=S(O)CNc1ccc(S(=O)(=O)c2ccc(NCS(=O)O)cc2)cc1	inactive
C=CCN1CCCC1CNC(=O)c1cc(S(N)(=O)=O)cc(OC)c1OC (configuration not stated)	inactive
CCCCCCCCCCCCCCCCCC(=O)OCCO	inactive
CCCCCCCCCCCCCCCCCCCCCC(=O)Nc1ccn([C@@H]2O[C@H](CO)[C@@H](O)[C@@H]2O)c(=O)n1	inactive
CCCCOC(=O)C(=O)Nc1cccc(-c2nn[nH]n2)c1	inactive
CCOC(=O)[C@H](CCc1ccccc1)N[C@H]1CCCN2CCC[C@@H](C(=O)O)N2C1=O	inactive
CC(C)CN(C[C@@H](O)[C@H](Cc1ccccc1)NC(=O)O[C@@H]1CCOC1)S(=O)(=O)c1ccc(N)cc1	inactive
O.O=C([O-])CC([S-])C(=O)[O-].[Au+].[Na+].[Na+] (configuration not stated)	inactive
O=P(O)(O)C(Sc1ccc(Cl)cc1)P(=O)(O)O	inactive
O=C(CCCN1CCC(C(=O)c2ccc(F)cc2)CC1)c1ccc(F)cc1	inactive
C[C@H]1C[C@H]2[C@@H]3CCC4=CC(=O)C=C[C@]4(C)[C@@]3(F)[C@@H](O)C[C@]2(C)[C@@]1(O)C(=O)CCl	11.9 µM (active)
CC#CCC(C)[C@H](O)/C=C/[C@@H]1[C@H]2C/C(=C/CCCC(=O)O)C[C@H]2C[C@H]1O (some centres not stated)	inactive
